Source: PubChem BioAssay AID651593 (National Center for Advancing Translational Sciences (NCATS), 2012)
Hit rate of the full screen: of about 1,100 compounds, about 860 (78%) were called active. Inconclusive results (about 19%) are left out. Calls follow the shape of the dose curve; as a rule, active = well fitted activation curve with a large enough effect; inconclusive = small, poorly fitted or top-dose-only effect; inactive = flat fitted curve, though single readings scatter. The set was probably picked from earlier hits. The list shows a part of the results.

Test: qHTS of Nrf2 Activators: Hit Validation in Primary Assay; also: nearly all actives have a fitted effect of over 70% in size; as to activation: 0% is about no effect
Conditions: Nrf2/ARE reporter cell assay; Potency: activation; series mostly up to 46.1 µM; activation: at the top concentration
Text: Many diseases have some form of oxidative stress injury and ties to inflammation, causing a host of problems for the patient. The antioxidant response element (ARE) plays an important role in alleviating the harmful effects of oxidative stress. The antioxidant response element (ARE) is a transcriptional regulatory element involved in the activation of genes coding for a number of antioxidant proteins and detoxifying enzymes. These enzymes work in concert to protect tissues from oxidative insults and chemical toxicities in human hepatocytes and immune cells. The protective effects of ARE activation are primarily triggered through Nrf2 (NF-E2-related factor) binding to and activating AREs. It is known that Nrf2 controls the production of over 250 antioxidant and detoxification proteins (Hu et al., 2006), thereby protecting tissues by increasing cellular antioxidant content and suppressing inflammatory signaling pathways. The transcription factor Nrf2 is a central link between oxidative chemicals, such as phenolic antioxidants and electrophilic compounds, and the activation of ARE. Nrf2 levels are constitutively low as a consequence of its interaction with Keap1, which targets its degradation (Zipper and Mulcahy, 2002). Electrophiles react with key cysteine residues in Keap1, releasing Nrf2 and allowing its translocation to the nucleus. Once within the nucleus, Nrf2 complexes with coactivators such as p300, and binds to the AREs to induce gene transcription of cytoprotective enzymes, resulting in the prevention of toxicity. Activation of Nrf2 protects tissues by increasing cellular antioxidant content and suppressing inflammatory signaling pathways. Identifying novel and potent Nrf2 activators by using the AREc32 cell line to detect ARE activation by small molecules will lead to the identification and development of probes to study protective pathways in multiple tissues. These specific probes are essential to study the ARE pathway, and eventually to determine whether this pathway does activate genes that could protect against a host of diseases, including cardiovascular diseases, obesity, diabetes, Alzheimer's, and Parkinson's disease.
This project's aim is to identify novel and potent Nrf2 activators by using the AREc32 cell line to detect ARE activation by small molecules, which will lead to the identification and development of probes to study the ARE pathway.
NIH Chemical Genomics Center [NCGC]
NIH Molecular Libraries Probe Centers Network [MLPCN]
Assay Submitter (PI): Curtis Klaassen, University of Kansas Medical Center
Quantification of ARE activation after compound treatment was measured by the Steady-Glo Luciferase (R) assay system (Promega) in AREc32_fluc stable cells. The Steady-Glo reagent acts by cell lysis and generation of a luminescent signal proportional to ARE activation, through the luciferase reporter in the AREc32 stable cell line. AREc32_fluc cells were harvested from T225 flask and resuspended in phenol red free OPTI-MEM medium with 5% FBS. Then 5 microL of 200,000 cells/mL resuspended cells were dispensed into each well of white, solid bottom, 1536-well tissue culture-treated plates using a Multidrop Combi dispenser. After overnight culture at 37 degrees C with 5% CO2, a total of 23 nL of compounds at 5 selected concentrations from the MLSMR/Sytravon or positive control (40 uM stock of CDDO-IM and 2 mM of tBHQ) in DMSO was transferred to each well of the assay plate using a pintool (Kalypsys, San Diego, CA), and the plates were further incubated at 37 degrees C with 5% CO2 for 24 hours. After that, 2 microL of Steady Glo luminescent substrate mix (Promega) was added to each well. The plate was incubated at room temperature for 30 minutes. The plates were measured on a ViewLux plate reader (PerkinElmer) with clear filter.
Potency is read from the fitted curve at half-maximal effect.

Potency, active:
Cn1c(=O)n(CCc2ccccc2)c(=O)c2c1nc1n2CCN1Cc1ccco1 2.31 µM
C/C(=N\NC(=O)COc1ccccc1[N+](=O)[O-])c1cccs1 6.51 µM
CCC1C/C(=C/c2cccs2)C(=O)/C(=C/c2cccs2)C1 (stereo unspecified) 2.31 µM
COC(=O)c1ccc(Cl)cc1NC(=O)/C=C/c1ccc(C)o1 2.06 µM
C#CCSc1nc(-c2ccccc2)cc(C(F)(F)F)c1C#N 11.6 µM
O=C(CSc1nnc2c(n1)[nH]c1ccccc12)NCc1ccco1 20.6 µM
Cc1ccc(C(=O)N/N=C/c2ccc(-c3ccc(Br)cc3[N+](=O)[O-])o2)o1 5.8 µM
O=C(Nc1ccccc1C(=O)N/N=C/c1ccco1)c1ccc(F)cc1 2.31 µM
c1ccc(Cc2c(-c3ccco3)nc3c4ccccc4ccn23)cc1 9.2 µM
Cc1c(=O)n(OCc2ccccc2)c2ccccc2[n+]1[O-] 3.26 µM
O=C(COCc1cc(-c2cccs2)on1)Nc1cc(Cl)ccc1O 2.31 µM
Cc1nn(-c2cccc(C(F)(F)F)c2)c(=O)c2ccccc12 3.66 µM
Cc1ccccc1C(=O)Nc1nc2c(C)csc2c(=O)s1 2.91 µM
COCCN(C(=O)COC(=O)/C=C/c1ccccc1Cl)c1c(N)n(Cc2ccccc2)c(=O)[nH]c1=O 11.6 µM
C=CCn1c(SCC(C)=O)nc2scc(-c3ccco3)c2c1=O 0.731 µM
FC(F)(F)c1cc(-c2ccco2)nc(-n2nnc3ccccc32)n1 2.59 µM
CCCc1c(C(=O)N/N=C/c2cccs2)nnn1-c1nonc1N 4.11 µM
O=c1oc2ccc(Cl)cc2nc1/C=C(\O)c1cccs1 14.6 µM
c1ccc(-c2nc3c4ccccc4ccn3c2Cc2ccsc2)cc1 5.8 µM
CC1CCc2c(cc(-c3ccccc3)n2-c2ccc(C(=O)NC(C)C)cc2)C1 (stereo unspecified) 23.1 µM
O=[N+]([O-])c1cccc(N2Cc3ccccc3C2)c1 20.6 µM
CCOc1cc2ccccc2cc1C(=O)Nc1ccccn1 3.66 µM
Cc1ccc(N=C2NC(=O)/C(=C/C=C/c3ccco3)S2)cc1 2.06 µM
O=C(CCNc1cc(Cl)cc(Cl)c1)c1cccs1 6.51 µM
Cc1cc(Br)cn2c(Cc3ccccc3)c(-c3ccco3)nc12 16.4 µM
O=C(Nc1ncc2c(n1)-c1ccccc1CC2)c1ccccc1 5.17 µM
Fc1ccc2cc(-c3ccsc3)ncc2c1 7.31 µM
CCCNC(=O)c1ccc(S(=O)(=O)c2ccc(OC)cc2)c([N+](=O)[O-])c1 3.66 µM
CSc1nsc(SC)c1NC(=O)Nc1ccccn1 5.17 µM
COc1ccc(S(=O)(=O)N2CCN(C(=O)c3ccc([N+](=O)[O-])o3)CC2)cc1 5.8 µM
N/C(=N\OC(=O)c1cc(Cl)ccc1Cl)c1ccncc1 5.17 µM
CCOc1ncccc1C(=O)NNC(=O)c1ccc(NS(=O)(=O)c2cccs2)cc1 2.59 µM
O=C(CCCCCCC(=O)Nc1ccccc1)NO 2.31 µM
O=C(Nc1ccc(OC(F)F)cc1)c1ncc(Cl)c(Cl)c1Cl 16.4 µM
Cc1ncc(N=Nc2ccccc2)c(-c2ccccc2)n1 3.66 µM
Cc1cc(=O)n2nc(-c3ccccc3)sc2c1C#N 4.11 µM
O=C(/C=C/c1ccc(-c2ccccc2[N+](=O)[O-])o1)c1ccccc1 3.66 µM
c1coc(-c2cnc3ccccc3n2)c1 5.17 µM
O=C(Nc1ccccn1)c1ccc(Cl)c([N+](=O)[O-])c1 18.4 µM
O=[N+]([O-])c1ccccc1S(=O)c1ccccc1[N+](=O)[O-] 16.4 µM
O=C(Nc1cc2nn(-c3ccccc3)nc2cc1Cl)c1ccco1 1.64 µM
Cc1c(CN(C)C)c2c(n1C)C(=O)c1ccc(Br)cc1-2 5.17 µM
O=C(Nc1ccccn1)Nc1ccccc1[N+](=O)[O-] 4.11 µM
CCCn1c(-c2cccs2)nc2nc3ccccc3nc21 1.84 µM
CN1c2ccsc2/C(=N/Nc2ccccc2)CS1(=O)=O 2.31 µM
O=[N+]([O-])c1ccc(Cl)cc1N/N=C/c1ccncc1 0.731 µM
CCc1ccc(/C=C/c2c([N+](=O)[O-])c(=O)n(C)c(=O)n2C)cc1 11.6 µM
COc1ccccc1Cc1c(-c2ccco2)nc2c3ccccc3ccn12 7.31 µM
CNc1ccccc(C(=O)/C=C/c2ccccc2OC)c1=O 20.6 µM
OCCC#Cc1c(-c2ccsc2)sc2ccccc12 2.31 µM
O=Cc1c(Sc2ccccn2)nc2ccccn2c1=O 20.6 µM
O=c1cc(-c2ccccc2)nc2c(Cl)cc(Cl)cn12 3.66 µM
O=[N+]([O-])c1cccc(/C=C/c2ccccn2)c1 4.61 µM
Cc1ccc(OCC(=O)Nc2cccc3ccccc23)c([N+](=O)[O-])n1 11.6 µM
CSc1ccccc1NC(=O)COC(=O)/C=C/c1ccco1 1.16 µM
CC1=NC(=O)C(N=Nc2cccc(O)c2)N1c1ccccc1 (stereo unspecified) 7.31 µM
O=C1C=C(C#Cc2ccccc2)C[C@@H](c2ccc(F)cc2)C1 11.6 µM
O=C(/C=C/c1ccco1)Nc1cccnc1Cl 1.46 µM
Clc1ccc2c(NCc3ccccn3)ncnc2c1 4.61 µM
O=C(Nc1cnc2ccccc2c1)c1ccco1 2.91 µM
CCc1nc(N)c(C#N)c(-c2ccco2)c1C 1.64 µM
c1coc(CNc2ncnc3c2oc2ccccc23)c1 3.66 µM
CC(C)=NNc1cnnc2ccc([N+](=O)[O-])cc12 18.4 µM
O=C(CN1CCCCC1)Nc1nnc(-c2ccccc2)s1 5.8 µM
O=C(Nc1cccc([N+](=O)[O-])c1)Nc1cccs1 18.4 µM
O=C(Nc1nc2ccsc2c(=O)s1)c1ccco1 1.3 µM
O=C(Nc1cc(-c2nc3ncccc3o2)ccc1Cl)c1ccco1 3.66 µM
O=C(Nc1nnc(-c2cccs2)s1)c1cccc(F)c1 2.31 µM
Cc1cc(C)c(-n2c(SCCS(=O)(=O)c3ccc(F)cc3)n[nH]c2=O)c(C)c1 20.6 µM
Cc1cc(SCC(=O)c2cccs2)nc2ccccc12 2.59 µM
CC1CCCCC1NC(=O)COC(=O)c1c2c(nc3ccccc13)/C(=C/c1ccco1)CC2 (stereo unspecified) 8.2 µM
O=C(CN1CCN(Cc2ccccc2Cl)CC1)N/N=C/C=C/c1ccco1 2.59 µM
N#CC(=C1C=CC(=NO)C(Cl)=C1)c1ccccc1 5.17 µM
Cc1ccc(-c2nc3cccnc3s2)cc1NC(=O)c1ccco1 8.2 µM
C[C@H]1CCC[C@]2(C)C[C@H]3OC(=O)C(CN4CCCCCC4)[C@H]3C=C12 (stereo partly specified) 5.8 µM
O=C(NCCc1c[nH]c2ccccc12)c1ccc([N+](=O)[O-])o1 5.17 µM
Cc1ccc(S(=O)(=O)c2nc(S(C)(=O)=O)sc2N2CCN(C)CC2)cc1 5.17 µM
C/C(=N\Nc1ccccn1)c1ccc(Br)s1 7.31 µM
C(=Cc1cnnc2ccccc12)c1ccccc1 2.91 µM
O=C(C=Cc1ccco1)c1ccc2ccccc2c1 2.59 µM
CN(C)c1oc(/C=C/c2ccccc2)nc1C#N 3.26 µM
O=C(Nc1nc(=O)c2ccccc2s1)c1ccccc1 0.731 µM
CCn1c(NC(=O)c2ccccc2)nc2ccccc21 3.66 µM
NC(=O)c1oc2ccccc2c1NC(=O)c1ccccc1 2.59 µM
Cc1ccc(CNC(=O)c2sccc2-n2cccc2)cc1 5.17 µM
Cn1c(SCC(=O)N/N=C/C=C\c2ccccc2[N+](=O)[O-])nc2ccccc21 0.366 µM
C=C(C)CNC(=S)N/N=C(\C)c1ccc(Cl)s1 2.59 µM
CC(=O)N(/N=C1\Sc2ccccc2C1=O)c1ccccc1 20.6 µM
COC(=O)CSc1nc2ccccn2c(=O)c1C=O 20.6 µM
CC1Sc2n(c3ccccc3[n+]2C)N=C1c1ccccc1 (stereo unspecified) 7.31 µM
Cc1csc(NC(=O)c2cc(-c3ccco3)nc3ccccc23)n1 2.59 µM
O=c1oc2ccccc2cc1-c1csc(Nc2ccc(O)cc2)n1 4.61 µM
Cc1cccc(-c2n[nH]c(=S)n2/N=C/C=C/c2ccco2)c1 2.06 µM
Cc1nnc(NC(=O)/C=C/c2ccco2)s1 8.2 µM
O=C(NC(=S)Nc1ccc(Br)cn1)c1cccs1 2.91 µM
N#Cc1nc(-c2ccco2)oc1N1CCCC1 2.31 µM
COc1ccc(NC(=O)c2ccc([N+](=O)[O-])s2)c([N+](=O)[O-])c1 9.2 µM
O=C1C(=Cc2cccc(F)c2)Cc2ccccc21 13 µM

activation, inactive:
CCN(CC)c1ccc2c(c1)oc(=O)c1c(Cl)cc(=O)oc12 3.61%
C/C(=N\NC(=O)c1cccc(S(=O)(=O)Nc2cccc(Cl)c2)c1)c1cccs1 29.6%
O=C(NNC(=O)C12CC3CC(CC(C3)C1)C2)c1cccc([N+](=O)[O-])c1 26.6%
